Nine molecules from PubChem BioAssay (EPA / NIEHS) can be followed below.

Each structure is given as a SMILES string. Records with an inconclusive call do not appear. A structure can be active in one record and inactive in another. The source made the active and inactive calls. The calls were made as follows, unless noted: active = hit-call score of the fitted dose curve at least 0.9, where 1 is the maximum; inactive = score below 0.9. Peptide text beside a SMILES is read from it.

Experiment [1] concerns the target Glucocorticoid receptor (Homo sapiens) (UniProt P04150). Nature of the experiment: ATG_GR_TRANS: Attagene TRANS-FACTORIAL HepG2 Assay for human Glucocorticoid Receptor (GR) (AID 2282978; active = hit-call score of the fitted dose curve at least 0.9, where 1 is the maximum;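 also: activators score as hits since higher reporter transcript over DMSO is fitted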). Particulars: HepG2 Attagene TRANS GR reporter, mRNA transcription. Put shortly:
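After 24 h incubation with test chemical, transfected HepG2 cells were lysed for RNA; reporter cDNA was amplified, FAM-labelled, HpaI-digested and sized on a capillary analyser. Signal gain relative to DMSO was scored.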

The target of experiment [2] is Oxysterols receptor LXR-alpha (Homo sapiens) (UniProt Q13133). Nature of the experiment: ATG_LXRa_TRANS: Attagene TRANS-FACTORIAL HepG2 Assay for human Liver X Receptor alpha (LXRa) (AID 2282980; active = hit-call score of the fitted dose curve at least 0.9, where 1 is the maximum). Particulars: HepG2 Attagene TRANS reporter, LXRa transactivation. Put shortly: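 Transient HepG2 transfectants, 24 h dosing, RT-PCR/CE mRNA reporter quantitation; gain-of-signal vs DMSO.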
Chain of Oxysterols receptor LXR-alpha (Homo sapiens) (Q13133 whole entry, looked up): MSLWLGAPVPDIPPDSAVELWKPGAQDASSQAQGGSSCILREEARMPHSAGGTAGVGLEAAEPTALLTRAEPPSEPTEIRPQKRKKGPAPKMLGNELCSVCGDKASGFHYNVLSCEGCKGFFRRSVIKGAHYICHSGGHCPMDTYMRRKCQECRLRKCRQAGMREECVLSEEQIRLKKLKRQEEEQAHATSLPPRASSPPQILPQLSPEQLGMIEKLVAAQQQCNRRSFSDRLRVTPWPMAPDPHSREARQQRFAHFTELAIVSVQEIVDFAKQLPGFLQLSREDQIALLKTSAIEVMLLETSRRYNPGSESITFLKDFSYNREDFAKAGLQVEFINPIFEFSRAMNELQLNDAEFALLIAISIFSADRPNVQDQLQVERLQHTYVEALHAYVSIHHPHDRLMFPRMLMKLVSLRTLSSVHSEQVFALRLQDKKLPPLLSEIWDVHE

For experiment [3], the target named is Oxysterols receptor LXR-beta (Homo sapiens) (UniProt P55055). The experiment can be described thus: ATG_LXRb_TRANS: Attagene TRANS-FACTORIAL HepG2 Assay for human Liver X Receptor beta (LXRb) (AID 2282981; active = hit-call score of the fitted dose curve at least 0.9, where 1 is the maximum). Conditions: HepG2 Attagene TRANS GAL4-LXRb reporter, mRNA. Put shortly:
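Cells: HepG2, transiently transfected with GAL4-UAS reporter units plus LXRb-Gal4 fusion. Treatment: 24 h. Detection: reporter mRNA by RT-PCR, 6-FAM labelling, HpaI digestion, capillary electrophoresis.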

A short description of experiment [4]: ATG_M_06_TRANS: Attagene TRANS-FACTORIAL HepG2 Assay for M06 Transcription Factor (Internal Marker) (AID 2282983; active = hit-call score of the fitted dose curve at least 0.9, where 1 is the maximum). Particulars: HepG2 Attagene TRANS M06 internal marker reporter. Put shortly:
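Measured by capillary electrophoresis of fluorescently labelled RT-PCR products, this endpoint reflects reporter mRNA in HepG2 cells harbouring exogenous NR-GAL4 reporter constructs after 24 h exposure, with DMSO as baseline.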

Experiment [5] can be described thus: ATG_M_32_TRANS: Attagene TRANS-FACTORIAL HepG2 Assay for M32 Transcription Factor (Internal Marker) (AID 2282984; active = hit-call score of the fitted dose curve at least 0.9, where 1 is the maximum;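 also: transcript level of a background control reporter unit measured by RT-PCR and capillary electrophoresis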). Conditions: HepG2 Attagene TRANS M32 internal marker reporter. Put shortly:
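Using transiently transfected HepG2 cells exposed to test chemicals for 24 h, reporter transcripts are converted to labelled cDNA fragments and quantified by capillary electrophoresis. DMSO defines the activity baseline.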

The target in experiment [6] is Transcriptional activator Myb (Homo sapiens) (UniProt P10242). The experiment can be described thus: ATG_Myb_CIS: Attagene CIS-FACTORIAL HepG2 Assay for human Myeloblastosis (Myb) Proto-Oncogene Transcription Factor (AID 2282986). Conditions: HepG2 Attagene CIS-FACTORIAL Myb reporter transcription; actives raise or lower the signal. Put shortly:
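After 24 h of compound dosing, total RNA from transfected HepG2 cells is reverse-transcribed and the reporter sequences amplified, labeled and separated by capillary electrophoresis. Values come from bidirectional fitting against DMSO.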

A short description of experiment [7]: ATG_NFI_CIS: Attagene CIS-FACTORIAL HepG2 Assay for human Nuclear Factor I (NFI) (AID 2282989). Particulars: HepG2 cis-regulatory reporter, NFI response element transcription; actives raise or lower the signal. A digest of the protocol: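 HepG2 cells transiently transfected with cis-element-driven multiplexed reporter transcription units, dosed for 24 h. Reporter mRNA quantified by RT-PCR, fluorescent labelling, HpaI digestion and capillary electrophoresis; bidirectional fit versus DMSO baseline.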

For experiment [8], the target named is Myc proto-oncogene protein (Homo sapiens) (UniProt P01106). Nature of the experiment: ATG_Myc_CIS: Attagene CIS-FACTORIAL HepG2 Assay for human Myelocytomatosis (Myc) Proto-Oncogene Transcription Factor (AID 2282990). Conditions: HepG2, Attagene cis-reporter transcription factor activity; actives raise or lower the signal. Put shortly:
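HepG2, transient MRTU transfection (cis promoters, endogenous TFs); 24 h dosing; TriZol RNA → oligo(dT) RT → PCR → 6-FAM primer extension → HpaI cut → CE. Bidirectional fit vs DMSO.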

Experiment [9] in a line: ATG_NF_kB_CIS: Attagene CIS-FACTORIAL HepG2 Assay for human Nuclear Factor Kappa B (NF-kB) (AID 2282991). Particulars: HepG2 Attagene cis-factorial NF-kB reporter mRNA; actives raise or lower the signal. A digest of the protocol:
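Fluorescence of labelled RT-PCR products separated by capillary electrophoresis gives reporter mRNA levels from transfected HepG2 cells exposed 24 h; values are fitted in both directions relative to DMSO.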

A short description of experiment [10]: ATG_Oct_MLP_CIS: Attagene CIS-FACTORIAL HepG2 Assay for human Octamer-Binding Transcription Factor (Oct) (AID 2282993). Particulars: HepG2 Attagene cis-factorial Oct reporter, mRNA; actives raise or lower the signal. A digest of the protocol:
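HepG2 cells transiently transfected with cis-promoter-driven multiplexed reporter transcription units, dosed for 24 h. Reporter mRNA quantified by RT-PCR, fluorescent labelling, HpaI digestion and capillary electrophoresis; bidirectional fits versus DMSO baseline.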

Experiment [11] concerns the target Cellular tumor antigen p53 (Homo sapiens) (UniProt P04637). The experiment can be described thus: ATG_p53_CIS: Attagene CIS-FACTORIAL HepG2 Assay for human p53 Transcription Factor (AID 2282994). Conditions: HepG2 p53 cis-element reporter, Attagene mRNA; actives raise or lower the signal. A digest of the protocol: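 Multiplexed reporter mRNA assay in human HepG2 liver cells; cis-regulated units report endogenous factor activity. Values come from bidirectional curve fitting against DMSO negative control after 24 h treatment.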

For experiment [12], the target named is Hepatocyte nuclear factor 4-alpha (Homo sapiens) (UniProt P41235). The experiment can be described thus: ATG_HNF4a_TRANS: Attagene TRANS-FACTORIAL HepG2 Assay for human Hepatocyte Nuclear Factor 4 alpha (HNF4a) (AID 2282982; active = hit-call score of the fitted dose curve at least 0.9, where 1 is the maximum). Conditions: HepG2 HNF4a transactivation reporter, mRNA readout. A digest of the protocol:
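Transfected HepG2 reporter cells are dosed for 24 h; reporter RNA is reverse-transcribed, amplified, fluorescently labelled and HpaI-digested before CE sizing. Positive-direction fit against DMSO.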

In experiment [13] the target is Nuclear respiratory factor 1 (Homo sapiens) (UniProt Q16656). Nature of the experiment: ATG_NRF1_CIS: Attagene CIS-FACTORIAL HepG2 Assay for human Nuclear Respiratory Factor 1 (NRF1) Orphan Gene (AID 2282987). Particulars: HepG2 NRF1 cis-element reporter, Attagene multiplex; actives raise or lower the signal. Put shortly:
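Measured: fluorescent reporter-specific RT-PCR products from transfected HepG2 cells, separated by capillary electrophoresis. Exposure lasted 24 h. Analysis used bidirectional curve fitting with DMSO as negative control.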

The nature of experiment [14]: ATG_NRF2_ARE_CIS: Attagene CIS-FACTORIAL HepG2 Assay for human Nuclear Factor Erythroid 2 Related Factor 2 (NFR2) response to Antioxidant Response Elements (ARE) (AID 2282992). Particulars: HepG2 Attagene ARE/NRF2 reporter, transcription factor activity; actives raise or lower the signal. A digest of the protocol: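 Multiplexed reporter mRNA profiling in HepG2 after a 24 h chemical exposure. Curves fitted in both directions relative to DMSO negative control.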

Experiment [15] concerns the target Bile acid receptor (Homo sapiens) (UniProt Q96RI1). Nature of the experiment: ATG_FXR_TRANS: Attagene TRANS-FACTORIAL HepG2 Assay for Farnesoid X Receptor (FXR) (AID 2282979; active = hit-call score of the fitted dose curve at least 0.9, where 1 is the maximum;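 also: hits raise reporter mRNA above DMSO so AC50 marks FXR activation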). Conditions: HepG2 Attagene TRANS FXR-GAL4 reporter transcription. A digest of the protocol:
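Chimeric FXR-GAL4 activity in transiently transfected human HepG2 liver cells is scored as induction of reporter mRNA after 24 h of dosing. Detection uses RT-PCR with fluorescent labelling and capillary electrophoresis, with DMSO serving as baseline.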

Experiment [16] in a line: BSK_3C_TissueFactor: BioMAP Diversity Plus: 3C Assay for Tissue Factor Biomarker Activity (AID 2282997). Particulars: BioMAP 3C HUVEC, tissue factor biomarker readout; actives raise or lower the signal. A digest of the protocol:
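Values derive from bidirectional curve fitting against DMSO of Tissue Factor ELISA signals, taken 24 h after dosing primary human umbilical vein endothelial cells.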

Experiment [17] in a line: BSK_3C_uPAR: BioMAP Diversity Plus: 3C Assay for Urokinase-type plasminogen activator receptor (uPAR) Biomarker Activity (AID 2282998). Particulars: BioMAP 3C HUVEC, uPAR biomarker ELISA; actives raise or lower the signal. Put shortly:
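Human umbilical vein endothelial primary cells were exposed to test chemical for 24 h. Cell-surface uPAR was then quantified by ELISA, and responses were fitted bidirectionally against DMSO as negative control and baseline.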
In general terms: ELISA stands for enzyme-linked immunosorbent assay.

The nature of experiment [18]: BSK_3C_VCAM1: BioMAP Diversity Plus: 3C Assay for Vascular cell adhesion molecule 1 (VCAM1) Biomarker Activity (AID 2282999). Particulars: BioMAP 3C HUVEC, VCAM1 ELISA, cytokine-stimulated; actives raise or lower the signal. Put shortly: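 Endothelial cells from human umbilical vein are treated with test chemical. At 24 h, VCAM-1 is measured by ELISA, and responses in either direction are fitted relative to DMSO.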

For experiment [19], the target named is Nuclear receptor subfamily 4 group A member 2 (Homo sapiens) (UniProt P43354). Nature of the experiment: ATG_NURR1_TRANS: Attagene TRANS-FACTORIAL HepG2 Assay for human Nuclear Receptor Related Protein 1 (NURR1) (AID 2282985; active = hit-call score of the fitted dose curve at least 0.9, where 1 is the maximum). Particulars: HepG2 Attagene TRANS reporter, mRNA readout. A digest of the protocol:
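Cells: HepG2, transiently transfected. Exposure: 24 h. Detection: fluorescence of labelled RT-PCR products separated by capillary electrophoresis; upward fit versus DMSO.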

Chain of Transcriptional activator Myb (Homo sapiens) (P10242 whole entry, looked up): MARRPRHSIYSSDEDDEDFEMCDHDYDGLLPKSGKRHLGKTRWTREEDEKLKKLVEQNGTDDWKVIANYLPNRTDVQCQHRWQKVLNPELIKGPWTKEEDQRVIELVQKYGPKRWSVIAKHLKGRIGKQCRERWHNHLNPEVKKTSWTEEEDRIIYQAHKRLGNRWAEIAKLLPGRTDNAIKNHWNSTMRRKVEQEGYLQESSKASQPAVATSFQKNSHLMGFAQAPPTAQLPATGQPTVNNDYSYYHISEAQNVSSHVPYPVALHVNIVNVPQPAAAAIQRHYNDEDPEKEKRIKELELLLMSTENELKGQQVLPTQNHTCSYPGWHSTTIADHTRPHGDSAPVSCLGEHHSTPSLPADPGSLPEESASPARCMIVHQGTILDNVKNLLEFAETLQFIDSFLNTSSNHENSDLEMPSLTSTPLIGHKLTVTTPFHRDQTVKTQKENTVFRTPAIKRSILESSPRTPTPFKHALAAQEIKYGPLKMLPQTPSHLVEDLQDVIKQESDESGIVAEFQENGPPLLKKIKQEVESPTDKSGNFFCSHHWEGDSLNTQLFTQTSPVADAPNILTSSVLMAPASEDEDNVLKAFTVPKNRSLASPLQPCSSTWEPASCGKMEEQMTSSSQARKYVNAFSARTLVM
Chain of Hepatocyte nuclear factor 4-alpha (Homo sapiens) (P41235 whole entry, looked up): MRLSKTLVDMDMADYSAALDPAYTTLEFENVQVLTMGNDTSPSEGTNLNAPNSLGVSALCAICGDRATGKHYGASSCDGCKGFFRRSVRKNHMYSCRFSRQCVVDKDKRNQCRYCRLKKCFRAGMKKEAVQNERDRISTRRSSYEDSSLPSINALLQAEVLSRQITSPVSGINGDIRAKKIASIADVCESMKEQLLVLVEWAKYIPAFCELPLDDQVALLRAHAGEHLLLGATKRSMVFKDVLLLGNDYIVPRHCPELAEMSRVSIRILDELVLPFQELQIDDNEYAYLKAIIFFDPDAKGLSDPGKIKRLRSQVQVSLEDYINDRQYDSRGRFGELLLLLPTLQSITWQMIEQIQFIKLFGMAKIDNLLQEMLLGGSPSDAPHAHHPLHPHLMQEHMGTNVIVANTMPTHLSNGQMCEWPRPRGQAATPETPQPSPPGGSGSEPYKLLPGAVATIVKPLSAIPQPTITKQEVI
Chain of Oxysterols receptor LXR-beta (Homo sapiens) (P55055 whole entry, looked up, the tested form may be a part): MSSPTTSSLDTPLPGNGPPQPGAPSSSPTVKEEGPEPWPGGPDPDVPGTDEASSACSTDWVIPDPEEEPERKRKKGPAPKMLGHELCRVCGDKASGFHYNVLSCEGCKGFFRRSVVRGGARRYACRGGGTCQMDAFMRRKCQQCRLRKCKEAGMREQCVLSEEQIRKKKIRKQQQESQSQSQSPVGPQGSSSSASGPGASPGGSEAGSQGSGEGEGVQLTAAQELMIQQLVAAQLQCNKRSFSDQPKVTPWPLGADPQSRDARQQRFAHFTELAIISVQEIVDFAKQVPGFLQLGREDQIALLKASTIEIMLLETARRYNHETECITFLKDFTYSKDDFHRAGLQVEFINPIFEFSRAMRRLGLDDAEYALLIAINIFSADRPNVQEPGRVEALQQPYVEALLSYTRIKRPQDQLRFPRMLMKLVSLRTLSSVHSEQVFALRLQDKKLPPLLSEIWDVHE
Chain of Cellular tumor antigen p53 (Homo sapiens) (P04637 whole entry, looked up): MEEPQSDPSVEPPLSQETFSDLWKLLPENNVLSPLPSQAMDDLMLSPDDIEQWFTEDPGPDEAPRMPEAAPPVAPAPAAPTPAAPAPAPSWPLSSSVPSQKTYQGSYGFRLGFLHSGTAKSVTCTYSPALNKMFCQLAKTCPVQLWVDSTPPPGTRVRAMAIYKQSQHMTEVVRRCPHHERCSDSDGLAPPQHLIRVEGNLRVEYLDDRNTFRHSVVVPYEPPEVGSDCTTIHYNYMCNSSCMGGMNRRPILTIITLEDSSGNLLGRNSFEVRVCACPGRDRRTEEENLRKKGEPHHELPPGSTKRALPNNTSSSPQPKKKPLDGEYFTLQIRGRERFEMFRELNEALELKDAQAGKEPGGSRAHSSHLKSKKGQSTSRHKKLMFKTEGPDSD
Chain of Myc proto-oncogene protein (Homo sapiens) (P01106 whole entry, looked up): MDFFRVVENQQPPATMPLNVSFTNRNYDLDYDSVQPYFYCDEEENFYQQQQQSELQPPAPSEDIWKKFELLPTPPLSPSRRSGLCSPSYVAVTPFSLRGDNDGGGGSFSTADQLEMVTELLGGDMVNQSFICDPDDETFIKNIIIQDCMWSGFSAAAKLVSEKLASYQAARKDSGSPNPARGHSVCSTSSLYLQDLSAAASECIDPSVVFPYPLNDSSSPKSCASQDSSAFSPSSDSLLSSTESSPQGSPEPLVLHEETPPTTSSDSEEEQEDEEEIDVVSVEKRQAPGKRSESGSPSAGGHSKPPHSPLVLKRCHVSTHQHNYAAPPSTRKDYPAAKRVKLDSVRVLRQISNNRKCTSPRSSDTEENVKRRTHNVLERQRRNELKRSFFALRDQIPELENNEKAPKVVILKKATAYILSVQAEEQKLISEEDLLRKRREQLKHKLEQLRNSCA
Chain of Nuclear respiratory factor 1 (Homo sapiens) (Q16656 whole entry, looked up): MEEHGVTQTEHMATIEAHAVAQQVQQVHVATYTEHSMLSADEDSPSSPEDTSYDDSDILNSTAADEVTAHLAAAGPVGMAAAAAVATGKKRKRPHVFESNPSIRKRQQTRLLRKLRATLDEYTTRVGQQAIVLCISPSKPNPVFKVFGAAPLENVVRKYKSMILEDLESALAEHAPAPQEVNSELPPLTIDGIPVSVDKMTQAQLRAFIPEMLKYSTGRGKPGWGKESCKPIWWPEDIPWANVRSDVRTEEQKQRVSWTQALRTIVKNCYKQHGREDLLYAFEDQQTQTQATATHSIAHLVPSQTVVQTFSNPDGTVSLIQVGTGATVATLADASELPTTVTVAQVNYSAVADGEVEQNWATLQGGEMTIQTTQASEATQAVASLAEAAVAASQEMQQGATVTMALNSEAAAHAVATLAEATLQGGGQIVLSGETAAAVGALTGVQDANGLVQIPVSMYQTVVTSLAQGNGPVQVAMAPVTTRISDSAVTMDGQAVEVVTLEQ
Chain of Glucocorticoid receptor (Homo sapiens) (P04150 whole entry, looked up): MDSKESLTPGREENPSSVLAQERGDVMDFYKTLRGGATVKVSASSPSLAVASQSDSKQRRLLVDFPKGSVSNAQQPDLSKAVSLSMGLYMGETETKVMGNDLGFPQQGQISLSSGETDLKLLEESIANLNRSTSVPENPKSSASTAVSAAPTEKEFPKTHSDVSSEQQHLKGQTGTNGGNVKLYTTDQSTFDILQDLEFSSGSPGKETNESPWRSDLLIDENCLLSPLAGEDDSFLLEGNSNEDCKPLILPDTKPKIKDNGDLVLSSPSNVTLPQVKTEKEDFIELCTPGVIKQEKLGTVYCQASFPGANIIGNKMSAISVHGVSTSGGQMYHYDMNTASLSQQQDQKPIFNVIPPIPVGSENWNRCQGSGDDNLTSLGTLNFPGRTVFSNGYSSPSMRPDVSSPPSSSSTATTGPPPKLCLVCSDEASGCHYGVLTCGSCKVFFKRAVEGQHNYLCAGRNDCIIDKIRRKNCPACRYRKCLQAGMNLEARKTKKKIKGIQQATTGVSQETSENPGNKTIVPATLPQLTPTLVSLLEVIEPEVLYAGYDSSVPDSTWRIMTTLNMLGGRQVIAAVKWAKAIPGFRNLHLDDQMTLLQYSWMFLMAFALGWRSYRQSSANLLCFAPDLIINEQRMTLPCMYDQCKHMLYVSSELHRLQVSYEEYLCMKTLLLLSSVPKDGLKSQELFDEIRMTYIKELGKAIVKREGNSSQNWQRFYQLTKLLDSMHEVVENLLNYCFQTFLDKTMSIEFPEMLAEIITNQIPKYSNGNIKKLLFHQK
Chain of Bile acid receptor (Homo sapiens) (Q96RI1 whole entry, looked up, the tested form may be a part): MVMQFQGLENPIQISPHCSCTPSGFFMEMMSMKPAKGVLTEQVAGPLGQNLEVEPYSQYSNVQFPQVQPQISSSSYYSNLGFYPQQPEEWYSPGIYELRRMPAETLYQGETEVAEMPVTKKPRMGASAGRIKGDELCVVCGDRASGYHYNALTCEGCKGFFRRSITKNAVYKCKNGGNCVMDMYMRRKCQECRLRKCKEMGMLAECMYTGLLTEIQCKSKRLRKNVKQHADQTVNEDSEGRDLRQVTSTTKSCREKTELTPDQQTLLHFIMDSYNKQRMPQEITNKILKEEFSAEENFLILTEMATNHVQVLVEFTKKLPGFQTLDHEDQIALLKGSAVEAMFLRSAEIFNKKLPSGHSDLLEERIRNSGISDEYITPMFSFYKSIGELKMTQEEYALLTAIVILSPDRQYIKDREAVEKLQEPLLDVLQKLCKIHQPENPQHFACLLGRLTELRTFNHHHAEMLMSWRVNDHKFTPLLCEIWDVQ

For `COC(=O)[C@H](Cc1ccccc1)NC(=O)[C@@H](N)CC(=O)O` (H-Asp-Phe-OMe), the call in experiment [1], in experiment [2], in [3], in [4], in [5] and in experiment [6] was inactive. The result in experiment [7], in [8], in experiment [9], in experiment [10] and in experiment [11] was inactive.

With `COc1ccc(-c2coc3cc(O)cc(O)c3c2=O)cc1`, the result in [1], in [2], in experiment [3], in experiment [12], in [4] and in experiment [6] was inactive. Also, the molecule was classed as inactive in experiment [7] and in experiment [8]. In addition, the concentration at half-maximal activity (AC50) – broadly, the concentration giving half of the maximal activity seen – in experiment [13] was 25.9 µM (active); in experiment [14], 27.2 µM (active); in experiment [10], 39 µM (active); in experiment [11], 159 µM (active).

In the case of `CCCCCCCCCCCC(C)=O`, the molecule was called inactive in experiment [1], in experiment [15], in experiment [12], in experiment [6], in experiment [7] and in experiment [8]. Besides, the call in experiment [10] was inactive. Besides, the AC50 is 158 µM (active) in experiment [13]; 75.2 µM (active) in experiment [14]; 147 µM (active) in experiment [11]; 25.4 µM (active) in [16]; 34.5 µM (active) in experiment [17]; 29.8 µM (active) in [18].

For the molecule `N#CC1(N)CCCCC1`, the outcome in experiment [1], in experiment [2], in [3], in [12], in experiment [5] and in experiment [6] was inactive. Further, the outcome in experiment [13], in [7], in experiment [8], in experiment [14], in [10] and in [11] was inactive.

As to `CC(=O)C(C)C`, the molecule was classed as inactive in [1], in experiment [2], in experiment [3], in experiment [12], in [6] and in [13]. For the same molecule, the result in [7], in [8], in experiment [14], in experiment [10] and in experiment [11] was inactive.

In the case of `C[N+](C)(C)CCCNS(=O)(=O)C(F)(F)C(F)(F)C(F)(F)C(F)(F)C(F)(F)C(F)(F)C(F)(F)C(F)(F)F`, the molecule was called inactive in [1], in experiment [15], in experiment [12], in experiment [4], in [6] and in experiment [7]. In addition, the call in experiment [8], in experiment [14], in experiment [10], in experiment [11], in [16] and in experiment [17] was inactive. Further, the result in [18] was inactive. Further, the AC50 in [16] is 41.3 µM (active); in experiment [17] it was 20.7 µM (active).

With `C=C1C[C@H]2[C@@H]3C=C(C)C4=CC(=O)CC[C@]4(C)[C@H]3CC[C@]2(C)[C@@]1(OC(C)=O)C(C)=O`, the AC50 in experiment [1] was 0.0106 µM (active); in experiment [2] it was 16.6 µM (active); in [13] it was 88.1 µM (active); in experiment [7] it was 106 µM (active); in experiment [9] it was 63 µM (active). Also, the result in experiment [3], in [4], in experiment [5], in [19], in experiment [6] and in experiment [8] was inactive. The outcome in experiment [10] and in [11] was inactive.

In the case of `C=C[C@@]1(C)CC(=O)[C@]2(O)[C@@]3(C)[C@@H](O)CCC(C)(C)[C@@H]3[C@H](O)[C@H](OC(C)=O)[C@@]2(C)O1`, the half-maximal activity concentration (AC50) in experiment [1] was 42.5 µM (active); in experiment [3] it was 0.973 µM (active); in experiment [14], 2.95 µM (active); in [11] it was 0.983 µM (active). Besides, the molecule was classed as inactive in experiment [2], in [12], in experiment [19], in experiment [6], in experiment [7] and in experiment [8]. In addition, the call in experiment [10] was inactive.

For `CCNc1nc(NC(C)(C)C)nc(OC)n1`, the molecule was classed as inactive in [1], in experiment [15], in [3], in [6], in experiment [13] and in experiment [7]. Also, the molecule was called inactive in [8], in experiment [14], in experiment [10], in experiment [11], in experiment [16] and in [17].
